FXIa inh mix – inhibitors of human coagulation factor XIa, pooled mixtures | P03951 | purified FXIa, fluorogenic substrate | inhibition, % at 5 µM | 62,000 compounds, 0.19% hits;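 further: each value is inhibition by a whole ten-compound pool holding the compound; 0% = enzyme with no mixture and 100% = wells lacking enzyme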
C1s inh – human complement C1s inhibition; P09871; purified C1s, fluorogenic AMC substrate, pooled mixtures; mean inhibition % of two 10-compound mixtures (active compounds read high), % at 5 µM (by protocol); 62,000 compounds, 0.16% hits; AID 538;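 active means inhibition above 20% in each of the two 10-compound mixture wells holding the compound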;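 further: 0% = enzyme wells lacking compound mixture and 100% = no-enzyme blank wells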
FXIIa mix inh – inhibitors of human coagulation factor XIIa, pooled mixtures. AID 684. inhibition, % at 5 µM. P00748. 62,000 compounds, 0.2% hits. purified FXIIa, fluorogenic substrate;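 further: 0% = enzyme without compound and 100% = no enzyme blank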
CatG inh – blocks human cathepsin G enzyme activity; inhibition, % at 5 µM (by protocol); 62,000 compounds, 0.2% hits; purified enzyme, AMC-tetrapeptide fluorescence, pooled mixtures; P08311;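 active means inhibition above 20% in each of the two mixture wells holding the compound; inactive means inhibition of 20% or less in either well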;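 further: 0% = enzyme control without mixture and 100% = blank lacking enzyme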
Target sequence (P08311 21-244 limits assumed): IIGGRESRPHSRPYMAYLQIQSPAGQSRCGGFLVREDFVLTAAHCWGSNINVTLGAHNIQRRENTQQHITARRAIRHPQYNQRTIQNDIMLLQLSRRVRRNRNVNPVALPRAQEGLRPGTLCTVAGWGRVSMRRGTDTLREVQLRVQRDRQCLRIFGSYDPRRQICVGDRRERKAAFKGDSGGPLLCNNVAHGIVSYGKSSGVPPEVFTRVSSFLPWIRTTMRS
Htt clearance – mutant huntingtin protein clearance | HeLa Exon1htt(103Q)mCFP, aggregate imaging; zero = plate's median compound well | 47,000 compounds, 0.42% hits | AID 853 | inhibition, % at 1.5 µM;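 active means inhibition of aggregate fluorescence above about 70%, also judged a hit by eye on the cell image, limit read from the data, passing the limit was not always enough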;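 further: cells exposed to compound for three days before fixation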
Numbers without * were called inactive; . = no result given. The list is not random: actives were taken first. Their share in the collection is about 0.71%. Unless noted, no stated cut-off is given here; in the data, active means inhibition above about 20% (passing the limit was not always enough); inactive means the rest.

SMILES	FXIa inh mix	C1s inh	FXIIa mix inh	CatG inh	Htt clearance
O=C(COC(=O)c1ccccn1)Nc1c(Cl)cccc1Cl	7	6	0	11	.
CCN1C(=O)c2c(C)nc3ccccc3c2C1=O	6	4	24	0	24
CCn1cc(SCC(=O)NCc2ccc3c(c2)OCO3)c2ccccc21	10	3	4	6	.
O=c1[nH]c2c(s1)C(c1ccco1)C1C3CCC(C3)C1S2 (configuration not stated)	7	11	13	12	.
COc1cccc(C(C(=O)NCc2ccco2)N(Cc2ccco2)C(=O)Cn2nnc3ccccc32)c1 (configuration not stated)	.	.	.	.	80*
CC(C)OC(=O)Cn1cnc2ccc(Br)cc2c1=O	12	1	-1	4	-5
O=C(CC(NS(=O)(=O)c1ccc(Cl)cc1)c1ccco1)NCc1ccco1 (configuration not stated)	4	15	70*	10	.
Cc1cc(C)c(C)c(/C=C(/C#N)C(N)=S)c1C	.	.	.	.	77*
Cc1cc(C)c2c(CC(=O)NCc3ccco3)coc2c1	7	21*	2	10	-28
CCC(C)(C)n1nnnc1C(c1ccc(OC)c(OC)c1)N1CCN(c2ccc(F)cc2)CC1 (configuration not stated)	13	2	48*	-2	-32
CCn1c(COc2ccc3c(c2)CCCC3)nnc1SCC(=O)Nc1nccs1	8	10	-1	11	-26
CSc1ccc(Cn2nnc(C(=O)Nc3ccc(C)c(C)c3)c2N)cc1	.	.	.	.	43
COc1cccc(C2=CC(c3cccc(OC)c3OC)n3nnnc3N2)c1 (configuration not stated)	2	30*	8	34	.
Cc1ccc(NS(=O)(=O)c2cc(C(=O)N3CCN(C)CC3)ccc2C)cc1	6	13	3	6	25
CC(C)CCN(C(=O)CNC(=O)c1ccco1)C(C(=O)NC1CCCCC1)c1ccco1 (configuration not stated)	6	12	2	8	44
Fc1ccc(-c2cc(C(F)(F)F)nc(N3CCCCC3)n2)cc1	1	1	21*	-2	9
CC(C)(C)NCCCCOc1ccc(F)cc1	0	-1	26*	-2	13
Cc1c(N=C2NC(=O)C(CC(=O)Nc3ccc(Cl)cc3)S2)c(=O)n(-c2ccccc2)n1C (configuration not stated)	10	16	1	11	70*
CCOC(=O)c1ccccc1NC(=O)CSc1ccccc1	.	.	.	.	-3
CCOc1nnc(C)c2c(C)n(-c3ccc(Cl)cc3)nc12	.	.	.	.	74*
CCOc1ccccc1N(CC(=O)O)S(=O)(=O)c1ccccc1	40*	-3	-5	46	24
O=C(c1ccco1)N1CCN=C1SCc1ccccc1Cl	5	6	-3	6	51
O=C(CSc1nc2ccsc2c(=O)n1NC(=O)c1ccccc1)NCc1ccco1	6	-21	-6	-2	70*
CCOC(=O)Cc1cnc(NC(=O)NC(C(=O)OCC)(c2ccccc2)C(F)(F)F)s1 (configuration not stated)	17	-22	9	2	-34
Cc1ccc(C(=O)c2cc(C)sc2NC(=O)CN2CCN(C(=O)c3ccco3)CC2)cc1	12	9	21*	10	.
SMILES	FXIa inh mix	C1s inh	FXIIa mix inh	CatG inh	Htt clearance
CCN(CCNC(=O)c1cccc(N2CCCC2=O)c1)c1ccccc1	7	10	2	6	.
C=CCn1c(SC(C)C(=O)NC2(C#N)CCCCC2)nnc1-c1ccc(OC)cc1 (configuration not stated)	22*	3	4	8	-28
CCOC(=O)N1CCN(C(=O)C(=O)Nc2ccc3nc4n(c(=O)c3c2)CCCCC4)CC1	.	.	.	.	-54
COc1ccc(/C(O)=C2/C(=O)C(=O)N(CCCN(C)C)C2c2ccccc2)cc1Cl (configuration not stated)	.	.	.	.	-2
CC(=O)c1ccc(Cc2cnc(N)s2)cc1	2	18	21*	11	-70
O=C(c1ccco1)N1CCN=C1SCc1c(F)cccc1Cl	29*	-97	11	1	-59
COc1ccccc1-c1cc(C(=O)NC(C)c2ccccc2)no1 (configuration not stated)	9	7	-3	33*	20
O=C(NCc1ccco1)c1ccc(=O)[nH]n1	.	.	.	.	72*
CCOc1cc(CO)c(Br)cc1OCC(=O)O	.	.	.	.	8
COc1ccc(C(=O)SC2=NCCS2)cc1OC	16	24*	4	13	54
COc1ccc(-c2cc(N)n(S(=O)(=O)c3c(F)c(F)c(F)c(F)c3F)n2)cc1OC	7	-26	5	-1	-25
CCOc1ccc(CCNC(=O)C2CCN(c3nn4c(=O)cc(C)nc4s3)CC2)cc1OCC	0	-13	10	-4	.
O=C(CNS(=O)(=O)c1cccs1)N1CCc2ccccc2C1	6	-2	7	-1	31
CCN(CC)CCn1c(NCc2ccc(OC)cc2)nc2ccccc21	4	14	1	10	86*
CC1=C(C#N)C2C(/C1=N/O)C2(C)C (configuration not stated)	10	1	6	-1	17
C=CCOc1ccc(C2C(C(=O)c3cccs3)=C(O)C(=O)N2c2nnc(C)s2)cc1 (configuration not stated)	.	.	.	.	30
CCOC(=O)N=S(=O)(Oc1ccc([N+](=O)[O-])cc1)c1ccccc1 (configuration not stated)	.	.	.	.	78*
O=C(c1cn(-c2ccccc2)nc1-c1ccncc1)n1nnc2ccccc21	87*	-5	58*	23	.
O=C(CSc1nnc(-c2ccccn2)n1Cc1ccccc1)Nc1ccc2c(c1)OCO2	10	-4	6	-2	26
CN(CCNC(=O)c1cccc(N2CCCC2=O)c1)Cc1ccccc1	0	-23	24*	6	.
O=C(COC(=O)c1ccccc1)NCc1ccco1	6	35	35*	-1	-23
CC(C)(C)OC(=O)N[C@@H](Cc1ccccc1)c1nnc(S(=O)(=O)Cc2cccc(F)c2)o1	6	-7	17	63*	.
CC(C)(C)c1cc(C(=O)NCc2ccccc2)ccn1	11	22*	-3	15	7
Cc1ccccc1CS(=O)(=O)c1nnc([C@H](CC(C)C)NC(=O)OC(C)(C)C)o1	6	15	-12	21*	.
